In PubChem BioAssay AID1159580 (chemical genetic matrix, 2015):
“And” between values parts separate entries of the source, which are not always exact repeats. Equal values may be shown once. Out of some 5,500 compounds screened, about 2,000 (36%) were called active. Roughly 18% stayed inconclusive and do not appear here. Cut-off read from the data, not from the text of the source: active = normalized growth mostly below about 0.91 (no sharp cut-off); inconclusive = no clear call, values can overlap the other calls; inactive = mostly above about 0.92. The list shows a part of the results.

Assay: chemical genetic growth profiling, strain panel (AID 1159580);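 note: tested at 20 µM; growth read once vehicle control cultures reached saturation at 30 °C; 1 = growth at the plate median or of vehicle wells; lower values mean less growth of the strain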
Settings: S. cerevisiae deletion strains, growth OD

Measured: normalized growth

CO[C@@]1(NC(=O)C(C(=O)O)c2ccc(O)cc2)C(=O)N2C(C(=O)O)=C(CSc3nnnn3C)CO[C@@H]21 (stereo partly specified)
inactive: locus YAL013W, strain DEP1, active compounds read low 1.01 | locus YAL021C, strain ccr4, active compounds read low 0.993 | locus YAL026C, strain drs2, active compounds read low 1 | locus YAL030W, strain snc1, active compounds read low 0.982 | locus YBL061C, strain skt5, active compounds read low 0.979 | locus YBR021W, strain FUR4, active compounds read low 0.998 | locus YBR023C, strain chs3, active compounds read low 0.994 | locus YBR171W, strain sec66, active compounds read low 0.984 | locus YBR229C, strain ROT2, active compounds read low 1 | locus YBR231C, strain swc5, active compounds read low 0.956 | locus YBR279W, strain paf1, active compounds read low 0.995 | locus YCL011C, strain gbp2, active compounds read low 0.955 | locus YCL016C, strain dcc1, active compounds read low 0.955 | locus YCL029C, strain bik1, active compounds read low 1.03 | locus YCL061C, strain MRC1, active compounds read low 1 | locus YCL069W, strain vba3, active compounds read low 0.991 | locus YCR088W, strain abp1, active compounds read low 0.984 | locus YDL005C, strain med2, active compounds read low 0.991 | locus YDL035C, strain GPR1, active compounds read low 0.999 | locus YDL040C, strain nat1, active compounds read low 0.989 | locus YDL074C, strain BRE1, active compounds read low 1.03 | locus YDL101C, strain DUN1, active compounds read low 1.01 | locus YDL134C, strain PPH21, active compounds read low 1 | locus YDL185W, strain tfp1, active compounds read low 1.03 | locus YDL192W, strain arf1, active compounds read low 1.02 | locus YDR001C, strain nth1, active compounds read low 0.977 | locus YDR069C, strain doa4, active compounds read low 1.01 | locus YDR101C, strain arx1, active compounds read low 1.01 | locus YDR137W, strain rgp1, active compounds read low 0.98 | locus YDR150W, strain NUM1, active compounds read low 1.02 | locus YDR159W, strain sac3, active compounds read low 1.01 | locus YDR162C, strain NBP2, active compounds read low 1 | locus YDR195W, strain ref2 1 | locus YDR297W, strain sur2, active compounds read low 0.971 | locus YDR318W, strain mcm21, active compounds read low 1.02 | locus YDR334W, strain swr1, active compounds read low 0.942 | locus YDR335W, strain msn5, active compounds read low 0.981 | locus YDR388W, active compounds read low 1.02 | locus YDR392W, strain spt3, active compounds read low 0.909 | locus YDR502C, strain sam2, active compounds read low 1.01 | locus YEL003W, strain gim4, active compounds read low 0.99 | locus YEL037C, strain rad23, active compounds read low 0.988 | locus YEL061C, strain CIN8 (second series), active compounds read low 0.982 | locus YEL061C, strain CIN8, active compounds read low 1.01 | locus YER015W, strain faa2, active compounds read low 0.982 | locus YER016W, strain bim1, active compounds read low 1 | locus YER110C, active compounds read low 1.02 | locus YER111C, strain swi4, active compounds read low 0.983 | locus YER155C, strain BEM2 (second series), active compounds read low 0.993 | locus YER155C, strain BEM2, active compounds read low 1.01 | locus YER167W, strain BCK2, active compounds read low 1 | locus YFR010W, strain ubp6, active compounds read low 0.996 | locus YGL078C, strain dbp3, active compounds read low 0.998 | locus YGL086W, strain mad1, active compounds read low 1.01 | locus YGL167C, strain pmr1, active compounds read low 0.987 | locus YGL173C, strain kem1, active compounds read low 0.992 | locus YGL227W, strain vid30, active compounds read low 0.99 | locus YGL240W, strain doc1, active compounds read low 0.987 | locus YGL248W, strain PDE1, active compounds read low 1.01 | locus YGL253W, strain hxk2, active compounds read low 0.996 | locus YGR078C, strain PAC10, active compounds read low 1.02 | locus YGR135W, strain pre9, active compounds read low 1 | locus YGR229C, strain SMI1, active compounds read low 1 | locus YGR252W, strain gcn5, active compounds read low 0.93 | locus YHR013C, strain ard1, active compounds read low 0.962 | locus YHR027C, strain rpn1, active compounds read low 0.964 | locus YHR030C, strain SLT2, active compounds read low 1.01 and 0.97 | locus YHR079C, strain IRE1 (second series), active compounds read low 1.02 | locus YHR079C, strain IRE1, active compounds read low 0.99 | locus YHR094C, strain hxt1, active compounds read low 1.02 | locus YHR129C, strain ARP1, active compounds read low 1 | locus YHR142W, strain chs7, active compounds read low 0.974 | locus YHR200W, strain rpn10, active compounds read low 1.02 | locus YIL066C, strain RNR3, active compounds read low 1.02 | locus YIL073C, strain SPO22, active compounds read low 1.04 | locus YIL125W, strain kgd1, active compounds read low 1.01 | locus YIR030C, strain dcg1, active compounds read low 1.02 | locus YJL092W, strain hpr5, active compounds read low 0.983 | locus YJL095W, strain BCK1 (second series), active compounds read low 0.982 | locus YJL095W, strain BCK1, active compounds read low 1.01 | locus YJL115W, strain asf1, active compounds read low 0.96 | locus YJL129C, strain trk1, active compounds read low 0.999 | locus YJL134W, strain LCB3, active compounds read low 1 | locus YJL154C, strain vps35, active compounds read low 0.975 | locus YJL164C, strain tpk1, active compounds read low 0.989 | locus YJL166W, strain qcr8, active compounds read low 0.951 | locus YJL168C, strain set2, active compounds read low 1.02 | locus YJL187C, strain SWE1 (second series), active compounds read low 1.02 | locus YJL187C, strain SWE1, active compounds read low 0.986 | locus YJR043C, strain POL32, active compounds read low 1.01 | locus YJR066W, strain TOR1, active compounds read low 0.918
